This note sets out measurements from PubChem BioAssay AID624308 (National Center for Advancing Translational Sciences (NCATS), 2012).

Structures are written as SMILES. Results filed as inconclusive are left out. Activity calls are given as the source filed them. The call rests on the fitted dose curve; in most records, active means well fitted inhibition curve with a large enough effect; inconclusive means small, poorly fitted or top-dose-only effect; inactive means flat fitted curve, though single readings scatter.

Chain of Peptidyl-prolyl cis-trans isomerase NIMA-interacting 1 (Homo sapiens) (Q13526 whole entry, looked up, the tested form may be a part): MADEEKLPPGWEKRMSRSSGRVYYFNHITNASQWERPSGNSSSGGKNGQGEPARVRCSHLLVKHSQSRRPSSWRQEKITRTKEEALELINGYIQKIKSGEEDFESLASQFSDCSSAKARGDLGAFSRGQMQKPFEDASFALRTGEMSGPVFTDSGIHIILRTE

In this assay the target is Peptidyl-prolyl cis-trans isomerase NIMA-interacting 1 (Homo sapiens) (UniProt Q13526). The assay can be described thus: qHTS Assay to Find Inhibitors of Pin1: Hit Validation. Particulars: Pin1 FP peptide displacement, HiFluor488 probe; series mostly up to 57.5 µM. The source says:
The unique chemical properties of Pro allow for the adoption of two completely distinct amide bond conformations (cis and trans). Peptidyl-prolyl cis/trans isomerases (PPIases) are evolutionary conserved enzymes that catalyze cis/trans isomerization of peptidyl-prolyl peptide bonds. Distinct from all other PPIases such as cyclophilins and FK506-binding proteins (FKBPs), Pin1 binds a subset of phos.Ser/Thr-Pro-containing proteins using its protein-targeting WW domain and isomerizes only specific phos.Ser/Thr-Pro bonds, which cannot be effectively catalyzed by other known PPIases. Pin1-catalyzed conformational regulation can control a spectrum of activities of many key regulators in diverse cellular processes such as cell growth, genotoxic and other stress responses, immune response, germ cell development, neuronal differentiation and survival. Pin1 has emerged as a novel molecular timer that modulates its multiple targets at various steps of a given cellular process to synergistically control the amplitude and duration of a cellular response or process. Importantly, Pin1 is tightly regulated by multiple levels and its deregulation has an important role in a growing number of pathological conditions, including cancer, Alzheimer's disease, aging, asthma and microbial infection, providing a potentially new therapeutic option. The goal of this screen is to find small-molecule inhibitors of Pin1 using a fluorescence polarization competition assay. A HiFluor-488-labeled peptide binds to the active site of Pin1 and can be displaced by compounds. Compounds were screened as a concentration-titration series that ranged from 57 uM to 0.7 nM. This is the hit validation to test the hits identified in the primary screen. NIH Molecular Libraries Probe Production Network [MLPCN] NIH Chemical Genomics Center [NCGC] MLPCN Grant: R03 DA031663 PI Name: Dr. Kun Ping Lu, Beth Israel Deaconess Medical Center
Pin1 (0.6 uM) was dispensed into black, solid 1536-well plates at 2 uL/well in 10 mM HEPES (pH 7.5), 10 mM NaCl, 0.01% Tween20, 1 mM DTT, and 1% glycerol. Then, 23 nL of compounds or DMSO were delivered to each well using a pin tool. Two uL of Pin1-1b-HiFluor488 peptide (10 mM HEPES (pH 7.5), 10 mM NaCl, 0.01% Tween20, 1 mM DTT, and 1% glycerol, 0.02 uM Pin1-1b-HiFluor488) was then dispensed, and plates were incubated at room temperature for 10 min. The plates were measured on a ViewLux plate reader for fluorescence polarization signal using a 480/20 nM nm excitation filter and 540/25 nM nm S and P emission filters with a 20 second exposure. The %Activity was determined from the corrected fluorescence polarization values. Unlabeled Pin1-1c peptide was used as a control (3.5 mM two-fold serial; 20 uM final concentration) along with a 1x (0.3 uM) and 0x (no-enzyme) Pin1 enzyme control to normalize %Activity of identified inhibitors; 0x enzyme values corresponded to 100%Activity (full inhibition), while 1x Pin1 enzyme values were used to normalize 0%Activity (no inhibition). Concentration-response curves were fitted to the signals arising from the resulting fluorescence polarization. The concentration-effect curves were then classified based on curve quality (r2), response magnitude and degree of measured activity, and compounds were subsequently categorized based on their curve class. […] Keywords: Peptidyl prolyl isomerase, Pin1, fluorescence polarization, MLSMR, MLPCN, NIH Roadmap, qHTS, NCGC
`COc1ccccc1Nc1ccc2c(O)cc(S(=O)(=O)O)cc2c1`: the Potency is 1.2 µM (active).
The value for `O=S(=O)(O)c1cc(O)c2cc(Nc3ccccc3)ccc2c1` was 10.7 µM (active).
In the case of `O=S(=O)(O)c1ccc(O)c2cc(Nc3ccccc3)ccc12` it was 1.69 µM (active); in that of `O=C1c2ccccc2C(=O)c2c(O)c(O)cc(O)c21`, 26.9 µM (active); in that of `Cc1ccc2nc(-c3ccc(N=Nc4cc(S(=O)(=O)O)c5ccccc5c4O)cc3)sc2c1S(=O)(=O)O`, 3.01 µM (active).
The value for `COc1cccc2c1C(=O)c1c(O)c3c(c(O)c1C2=O)C[C@](O)(C(C)=O)C[C@H]3O[C@@H]1C[C@@H](N)[C@@H](O)[C@@H](C)O1` was “inactive”; that for `CC(=O)Nc1ccc(Nc2c3c4c(cccc4n(C)c2=O)C(=O)c2ccccc2-3)cc1` was 3.38 µM (active).
With `COc1ccc(S(=O)(=O)Nc2cc(Sc3ncn[nH]3)c(O)c3ccccc23)cc1`, the Potency result is “inactive”.
In the case of `O=S(=O)(Nc1cc(Sc2ncn[nH]2)c(O)c2ccccc12)c1ccccc1` it was “inactive”; in that of `CCCCCC(=O)Nc1cc(S(=O)(=O)O)cc2cc(S(=O)(=O)O)cc(O)c12`, 1.69 µM (active).
